# Experimental data reported in PubChem BioAssay (EPA / NIEHS).
# The source holds several records for some structures; these can differ, active in one and inactive in another. Active and inactive are the calls of the source. The calls were made as follows: active = hit-call score of the fitted dose curve at least 0.9, where 1 is the maximum; inactive = score below 0.9.
# Target: Retinoic acid receptor alpha (Homo sapiens) (UniProt P10276)
# Assay: ATG_DR5_RAR_CIS: Attagene CIS-FACTORIAL HepG2 Assay for human Retinoic Acid Receptor Alpha (RARE), DR5 submotif (AID 2282934);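 as to AC50: reporter responds to endogenous RAR alpha beta and gamma in HepG2 not RARA alone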
# Details: HepG2 Attagene cis-factorial RARE DR5 reporter, mRNA; actives raise or lower the signal
# Experimental: ATG_CIS is a cell-based, multiplexed-readout assay that uses HepG2, a human liver cell line, with measurements taken at 24 hours after chemical dosing in a 24-well plate.ATG_DR5_RAR_CIS is one of 52 assay component(s) measured or calculated from the ATG_CIS assay. It is designed to make measurements of mRNA induction, a form of inducible reporter, as detected with fluorescence intensity signals by Reverse transcription polymerase chain reaction (RT-PCR) and Capillary electrophoresis technology.Data from the assay component ATG_DR5_RAR_CIS was analyzed into 1 assay endpoint. This assay endpoint, ATG_DR5_CIS, was analyzed with bidirectional fitting relative to DMSO as the negative control and baseline of activity. Using a type of inducible reporter, measures of mRNA for gain or loss-of-signal activity can be used to understand the reporter gene at the transcription factor-level as they relate to the gene RARA and RARB and RARG. Furthermore, this assay endpoint can be referred to as a primary readout, because this assay has produced multiple assay endpoints where this one serves a reporter gene function. To generalize the intended target to other relatable targets, this assay endpoint is annotated to the nuclear receptor intended target family, where the subfamily is non-steroidal.
# Human liver HepG2 cells are transiently transfected with multiple reporter transcription units (MRTUs) in 6-well plates using FuGene 6 reagent (Roche; 3 ml FuGene/1 mg DNA). The MRTU constructs are regulated by a cis-regulating element (promoter). […] A major difference between the CIS and TRANS system is that in CIS activities of endogenous TFs are measured, whereas the TRANS assay evaluates changes in activities of exogenous, chimeric NR-Gal4 proteins. […] At the end of 24 hour incubation, total RNA was isolated using TriZol reagent (Invitrogen). The isolated RNA is then reverse-transcribed using oligo(dT) primer and Mo-MLV reverse transcriptase (Invitrogen) with DNAse I (Ambion) treatment for 30 min. The one-tenth of the produced cDNA was amplified by PCR using Taq DNA polymerase (Invitrogen) and two reporter sequence-specific primers. The PCR products were fluorescently labeled by primer extension with 6-arboxyfluorescein (6-FAM) 5'-labeled reporter sequence-specific primer (2 min at 95 C, 20 s at 68 C and 10 min at 72 C) and these products were digested with 5U of HpaI (New England Biolabs) for 2h at 37 C. The fragments were purified using Qiaquick PCR columns (Qiagen), analyzed on an ABI 3130xL genetic analyzer (Applied Biosystems) with peak positions identified by using a set of X-rhodamine (ROX)-labeled MapMarker1000 molecular weight standards (BioVentures). The raw capillary electrophoresis data was processed using Attagraph software (Attagene).
# Sequence of Retinoic acid receptor alpha (Homo sapiens) (P10276 whole entry, looked up): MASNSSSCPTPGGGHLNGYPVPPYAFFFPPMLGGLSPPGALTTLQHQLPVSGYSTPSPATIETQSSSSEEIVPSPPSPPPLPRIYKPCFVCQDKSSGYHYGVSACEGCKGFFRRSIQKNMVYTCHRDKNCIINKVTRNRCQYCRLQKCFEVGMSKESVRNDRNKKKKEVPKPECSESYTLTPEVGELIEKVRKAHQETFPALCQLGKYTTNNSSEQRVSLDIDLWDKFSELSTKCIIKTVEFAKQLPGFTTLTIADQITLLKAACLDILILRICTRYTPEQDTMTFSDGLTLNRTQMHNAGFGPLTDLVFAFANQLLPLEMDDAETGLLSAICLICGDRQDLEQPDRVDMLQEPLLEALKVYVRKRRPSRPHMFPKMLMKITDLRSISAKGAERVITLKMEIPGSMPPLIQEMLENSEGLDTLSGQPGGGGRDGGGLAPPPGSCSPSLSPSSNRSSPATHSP
Compound,outcome,AC50
CC(C)c1nnc2ccc(-c3ocnc3-c3cc(F)ccc3F)cn12,inactive,–
O=S(=O)(O)c1ccc(N=Nc2c(O)ccc3cc(S(=O)(=O)O)ccc23)cc1,inactive,–
CC(C)CCCCCCOC(=O)C1CCCCC1C(=O)OCCCCCCC(C)C (stereo not given),inactive,–
Cc1nc(-c2ccccn2)ncc1C(=O)Nn1cc(C)c2cc(F)ccc21,inactive,–
NCC(F)(F)C(F)(F)C(F)(F)C(F)(F)F,inactive,–
CNC(C)=O,inactive,–
OC[C@H]1O[C@@](CO)(O[C@H]2O[C@H](CO)[C@@H](O)[C@H](O)[C@H]2O)[C@@H](O)[C@@H]1O,inactive,–
c1ccc2cc3ccccc3cc2c1,inactive,–
OCCC(F)(F)C(F)(F)C(F)(F)C(F)(F)F,inactive,–
CCCCCCCC1CCC(=O)O1 (stereo not given),inactive,–
FC(F)(F)C(F)(F)C(F)(F)C(F)(F)C(F)(F)C(F)(F)I,inactive,103 µM (active)
O=C(Cl)C(F)(F)C(F)(F)C(F)(F)C(=O)Cl,inactive,–
OCCNCCO,inactive,–
OC(O)(C(F)C(O)(O)C(F)(F)F)C(F)(F)F,inactive,–
CCCCCCCCN(C)C,inactive,–
O=C1CN(N=Cc2ccc([N+](=O)[O-])o2)C(=O)N1,inactive,–
OCC(CO)(CO)CO,inactive,–
Cc1cccc(O)c1C,inactive,–
FC(F)=C(F)C(F)(F)C(F)(F)C(F)(F)C(F)(F)C(F)(F)C(F)(F)F,inactive,–
CCOc1ccc2[nH]cc(C(=O)NCc3ccccc3)c(=O)c2n1,inactive,–

Compound,outcome,AC50
COc1cc(C(C)C)c2c(c1)S(=O)(=O)N(COc1cc(=O)n3cccc(OCCN4CCCCC4)c3n1)C2=O,–,0.812 µM (active)
FC(F)C(F)(F)COCC1CO1 (stereo not given),inactive,–
COc1cc2c(c(OC)c1OC)-c1ccc(OC)c(=O)cc1[C@@H](NC(C)=O)CC2,inactive,–
C=CCc1cc(S(=O)(=O)c2ccc(O)c(CC=C)c2)ccc1O,inactive,–
c1ccc2c(c1)-c1cccc3c1c-2cc1ccccc13,inactive,–
CC(C)CC(C)O (stereo not given),inactive,–
O=C(O)c1cccc(C(=O)O)c1,inactive,–
O=C(O)CO,inactive,–
Nc1ccn([C@@H]2O[C@H](CO)[C@@H](O)[C@@H]2O)c(=O)n1,inactive,–
CCCCCCCC/C=C\CCCCCCCC(=O)OC[C@@H](O)[C@H]1OC[C@H](O)[C@H]1O,inactive,–
S=P(N1CC1)(N1CC1)N1CC1,inactive,–
CCCc1ccccc1,inactive,–
C[Si](C)(C)C(F)(F)C(F)(F)C(F)(F)F,inactive,–
CCCCC(CC)C(=O)OCCOCCOCCOC(=O)C(CC)CCCC (stereo not given),inactive,–
O=C(NO)C1(NS(=O)(=O)c2ccc(Oc3ccc(F)cc3)cc2)CCOCC1,inactive,–
CC(C)C(=O)Nc1ccc([N+](=O)[O-])c(C(F)(F)F)c1,inactive,–
CC[C@H](C)C(=O)O[C@H]1C[C@H](O)C=C2C=C[C@H](C)[C@H](CC[C@@H](O)C[C@@H](O)CC(=O)O)[C@H]21,inactive,–
NC(=O)N(O)[C@@H]1COc2cc(OCc3ccccc3)ccc21,–,0.406 µM (active)
Cc1nccn1-c1ccc(Sc2cccc(C3(C(N)=O)CCOCC3)c2)cc1,–,1.83 µM (active)
